Results: PubChem BioAssay
Calls of active or inactive are those of the source.

Assays:
[1] = biological target: Albumin (Bos taurus) (UniProt P02769); assay: compounds binding labelled BSA control protein – biochemical, small-molecule microarray, Alexa647 label, 635/667 nm fluorescence, artefact control for SMM control protein annotation, profiling panel (AID 1118); conditions: BSA-A647 binding, fluorescence 635 nm, higher = more signal;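 also: score merges 667 nm emission intensity and signal-to-noise per printed compound spot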
Chain of Albumin (Bos taurus) (P02769 whole entry, looked up): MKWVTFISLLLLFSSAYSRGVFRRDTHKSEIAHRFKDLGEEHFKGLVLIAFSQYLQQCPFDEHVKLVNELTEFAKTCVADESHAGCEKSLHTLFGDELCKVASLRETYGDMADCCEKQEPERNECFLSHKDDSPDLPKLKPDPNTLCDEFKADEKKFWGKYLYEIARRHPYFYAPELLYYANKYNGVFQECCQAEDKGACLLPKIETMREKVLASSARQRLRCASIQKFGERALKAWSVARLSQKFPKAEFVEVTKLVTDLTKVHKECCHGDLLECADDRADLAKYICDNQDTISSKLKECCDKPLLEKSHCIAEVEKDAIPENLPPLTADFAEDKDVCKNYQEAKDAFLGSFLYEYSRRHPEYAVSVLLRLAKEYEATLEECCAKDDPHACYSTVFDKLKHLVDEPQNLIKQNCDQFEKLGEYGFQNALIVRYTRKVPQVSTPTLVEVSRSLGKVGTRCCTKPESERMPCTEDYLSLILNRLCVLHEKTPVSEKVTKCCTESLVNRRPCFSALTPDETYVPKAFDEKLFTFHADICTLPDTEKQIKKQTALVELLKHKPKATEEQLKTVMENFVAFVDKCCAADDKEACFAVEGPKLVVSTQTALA

[2] = probe aXIP binding to arrayed compounds – biochemical, NeuroSMM set, 635/667 nm fluorescence, primary screen (AID 1119); conditions: small-molecule microarray, higher = more signal, called active from +8 up or from −8 down;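 also: probe is the protein aXip251-270 applied at 1 µg/mL to compound-printed slides; binding of probe to printed compounds measured as 667 nm fluorescence plus signal to noise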
[3] = probe aNOTCH3 binding on compound microarray – biochemical, small-molecule microarray, 635/667 nm fluorescence, primary screen (AID 1120); conditions: higher = more signal;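 also: probe is a biotin-tagged antibody raised against NOTCH3 rather than NOTCH3 protein; score merges spot fluorescence near 667 nm with spot signal to noise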
[4] = probe aNOTCH2 binding on compound microarray – biochemical, small-molecule microarray, 635/667 nm fluorescence, primary screen (AID 1121); conditions: higher = more signal;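 also: score merges feature fluorescence read at 667 nm with its signal to noise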
[5] = biological target: Carbonic anhydrase 2 (Homo sapiens) (UniProt P00918); assay: compounds binding carbonic anhydrase 2 – biochemical, small-molecule microarray, Alexa647-labelled CAII, profiling panel (AID 1122); conditions: CAII-A647 binding fluorescence, higher = more signal
[6] = COS7 lysate on small-molecule microarray, probe aHis, 635 nm (AID 1123); conditions: COS7 cell lysate, fluorescence, higher = more signal;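 also: z-score combines 667nm fluorescence intensity with signal-to-noise per printed compound spot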
[7] = probe aLAP1 signal on lysate-treated microarray – cell lysate, small-molecule microarray, COS7 lysate, primary screen (AID 1124); conditions: probe aLAP1, fluorescence, higher = more signal;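 also: lysate comes from COS7 cells expressing LAP1 and is applied at 0.3 µg/mL; score merges spot fluorescence near 667 nm with signal-to-noise over triplicate slides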
[8] = test system: Sam68 (KHDRBS1); assay: compounds binding KHDRBS1 protein – biochemical, small-molecule microarray, 635 nm fluorescence, primary screen (AID 1125); conditions: higher = more signal;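 also: score merges 667 nm channel intensity with signal to noise over triplicate slides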
[9] = test system: Chordin-like protein 2 (CHRDL2); assay: compounds binding chordin-like 2 – biochemical, small-molecule microarray, 635 nm fluorescence, primary screen (AID 1126); conditions: fluorescence 635 nm, higher = more signal;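 also: printed compound slides probed with Chrdl2 protein at 4 µg/mL for 1 h at 4 C; score merges 667 nm emission intensity with signal to noise over three replicate slides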
[10] = biological target: Concanavalin-A (Canavalia ensiformis) (UniProt P02866); assay: compounds binding concanavalin A lectin – biochemical, small-molecule microarray, Alexa647 label, 635 nm, artefact control for SMM control protein annotation, primary screen (AID 1127); conditions: ConA-A647 binding fluorescence, higher = more signal;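 also: z combines 667 nm emission intensity with signal-to-noise across three replicate slides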
Chain of Concanavalin-A (Canavalia ensiformis) (P02866 whole entry, looked up): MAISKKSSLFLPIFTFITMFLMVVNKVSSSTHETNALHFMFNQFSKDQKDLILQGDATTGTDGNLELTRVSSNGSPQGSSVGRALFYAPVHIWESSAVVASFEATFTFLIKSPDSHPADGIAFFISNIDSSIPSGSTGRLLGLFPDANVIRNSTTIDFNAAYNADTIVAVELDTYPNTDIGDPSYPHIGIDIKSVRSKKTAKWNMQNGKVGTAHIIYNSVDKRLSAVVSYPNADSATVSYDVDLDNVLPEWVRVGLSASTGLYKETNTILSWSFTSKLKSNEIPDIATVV

[11] = compounds binding Alexa647 anti-His antibody – biochemical, small-molecule microarray, 635 nm fluorescence, artefact control for SMM control protein annotation, primary screen (AID 1128); conditions: higher = more signal;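 also: score merges feature fluorescence with signal-to-noise for each printed compound spot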
[12] = test system: Human papillomavirus type 1a E7 protein (residues 1-88); assay: HPV1a E7 small-molecule binders, primary screen, biochemical, small-molecule microarray, residues 1-88, 635 nm (AID 1129); conditions: small-molecule microarray binding, fluorescence 635 nm; higher = more signal
[13] = biological target: Focal adhesion kinase 1 (Homo sapiens) (UniProt Q05397); assay: PTK2 protein binding on printed compound slides – biochemical, small-molecule microarray, 635/667 nm fluorescence, BSA, DTT, primary screen (AID 1130); conditions: 635 nm fluorescence, higher = more signal;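 also: composite of spot emission at 667 nm and signal to noise over triplicate slides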
Chain of Focal adhesion kinase 1 (Homo sapiens) (Q05397 whole entry, looked up): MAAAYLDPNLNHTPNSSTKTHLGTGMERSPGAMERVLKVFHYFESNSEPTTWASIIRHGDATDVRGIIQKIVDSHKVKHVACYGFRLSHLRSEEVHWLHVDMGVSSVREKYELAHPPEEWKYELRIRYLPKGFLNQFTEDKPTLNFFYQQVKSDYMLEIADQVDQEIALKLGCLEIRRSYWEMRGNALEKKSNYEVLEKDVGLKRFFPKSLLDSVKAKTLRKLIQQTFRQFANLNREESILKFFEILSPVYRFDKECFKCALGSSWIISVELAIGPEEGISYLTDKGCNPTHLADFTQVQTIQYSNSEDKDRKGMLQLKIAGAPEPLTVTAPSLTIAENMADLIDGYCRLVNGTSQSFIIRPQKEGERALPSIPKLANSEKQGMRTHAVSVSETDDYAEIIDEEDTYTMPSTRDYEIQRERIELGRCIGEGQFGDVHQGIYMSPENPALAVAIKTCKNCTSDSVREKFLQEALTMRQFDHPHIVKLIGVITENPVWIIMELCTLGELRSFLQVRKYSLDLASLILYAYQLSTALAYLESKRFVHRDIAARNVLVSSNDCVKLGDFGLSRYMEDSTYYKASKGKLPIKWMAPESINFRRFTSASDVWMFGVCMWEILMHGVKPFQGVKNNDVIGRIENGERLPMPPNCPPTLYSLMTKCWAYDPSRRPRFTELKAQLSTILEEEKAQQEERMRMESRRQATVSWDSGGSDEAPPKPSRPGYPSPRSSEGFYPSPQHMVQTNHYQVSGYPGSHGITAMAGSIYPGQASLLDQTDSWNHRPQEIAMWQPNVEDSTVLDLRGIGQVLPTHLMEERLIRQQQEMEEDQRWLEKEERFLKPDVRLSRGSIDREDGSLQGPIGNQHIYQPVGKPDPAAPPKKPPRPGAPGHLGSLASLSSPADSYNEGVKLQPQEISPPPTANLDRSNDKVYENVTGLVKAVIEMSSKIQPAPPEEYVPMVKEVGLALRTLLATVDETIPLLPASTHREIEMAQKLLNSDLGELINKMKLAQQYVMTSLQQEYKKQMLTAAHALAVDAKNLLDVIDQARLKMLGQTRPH

[14] = test system: Fibrinogen (Alexa647-labelled); assay: Alexa647-fibrinogen binding to printed small molecules – biochemical, small-molecule microarray, 635/667 nm fluorescence, artefact control for SMM control-protein annotation, profiling panel (AID 1131); conditions: fibrinogen-A647 binding fluorescence, higher = more signal;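 also: z-score merges 667 nm fluorescence with per-spot signal-to-noise over triplicate slides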
[15] = biological target: Follistatin (Homo sapiens) (UniProt P19883); assay: FST protein binding to printed compounds – biochemical, small-molecule microarray, 635/667 nm fluorescence, primary screen (AID 1132); conditions: 635 nm fluorescence, higher = more signal
Chain of Follistatin (Homo sapiens) (P19883 whole entry, looked up): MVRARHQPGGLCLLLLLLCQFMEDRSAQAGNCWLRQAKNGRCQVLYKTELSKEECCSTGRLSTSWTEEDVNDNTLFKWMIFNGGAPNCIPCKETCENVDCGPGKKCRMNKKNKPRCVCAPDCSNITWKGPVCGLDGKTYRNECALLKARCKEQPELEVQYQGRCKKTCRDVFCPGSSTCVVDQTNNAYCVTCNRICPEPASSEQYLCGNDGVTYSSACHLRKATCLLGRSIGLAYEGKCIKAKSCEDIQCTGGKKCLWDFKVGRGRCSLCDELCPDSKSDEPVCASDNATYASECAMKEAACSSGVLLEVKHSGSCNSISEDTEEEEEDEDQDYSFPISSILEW

[16] = biological target: Fibroblast growth factor 2 (Homo sapiens) (UniProt P09038); assay: basic fibroblast growth factor binding to printed compounds – biochemical, small-molecule microarray, 635/667 nm fluorescence, primary screen (AID 1133); conditions: FGF2, fluorescence 635/667, higher = more signal
Chain of Fibroblast growth factor 2 (Homo sapiens) (P09038 whole entry, looked up): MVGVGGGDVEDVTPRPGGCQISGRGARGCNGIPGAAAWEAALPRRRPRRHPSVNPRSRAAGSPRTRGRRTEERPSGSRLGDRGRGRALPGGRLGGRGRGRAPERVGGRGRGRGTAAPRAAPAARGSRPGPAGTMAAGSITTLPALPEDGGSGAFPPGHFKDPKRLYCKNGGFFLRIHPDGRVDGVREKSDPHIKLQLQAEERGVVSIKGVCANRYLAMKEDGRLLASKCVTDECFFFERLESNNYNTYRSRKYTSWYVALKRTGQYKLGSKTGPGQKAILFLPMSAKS

[17] = JC-1 mitochondrial potential readout, lung cancer cells – cell-based, A549, JC-1 fluorescence, basal, 24 h, 100 nL, profiling panel (AID 1138); conditions: higher = more signal;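 also: A549 lung adenocarcinoma cells under basal conditions with no added stimulus; test concentration not given here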
[18] = test system: Lefty1; assay: Lefty1 protein binding to printed compounds – biochemical, small-molecule microarray, 635/667 nm fluorescence, primary screen (AID 1139); conditions: fluorescence 635/667, higher = more signal
[19] = test system: wheat germ agglutinin (Triticum aestivum), Alexa647-labelled; assay: Alexa647-WGA lectin binding to printed small molecules – biochemical, small-molecule microarray, 635/667 nm fluorescence, artefact control for SMM control-protein annotation, profiling panel (AID 1140); conditions: WGA-A647 binding, 635 nm fluorescence, higher = more signal;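 also: score merges 667 nm feature emission with signal to noise over triplicate slides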
[20] = biological target: Luciferin 4-monooxygenase (Photinus pyralis) (UniProt P08659); assay: inhibition of purified Photinus pyralis luciferase – biochemical, luminescence, purified enzyme, 2006 set, primary screen (AID 1141); conditions: purified firefly luciferase, SteadyGlo luminescence, 30 min; higher = more signal, called active from +8 up or from −8 down;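 also: cell-free assay with purified firefly luciferase at 100 ng per well in PBS; test concentration not given here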
Chain of Luciferin 4-monooxygenase (Photinus pyralis) (P08659 whole entry, looked up): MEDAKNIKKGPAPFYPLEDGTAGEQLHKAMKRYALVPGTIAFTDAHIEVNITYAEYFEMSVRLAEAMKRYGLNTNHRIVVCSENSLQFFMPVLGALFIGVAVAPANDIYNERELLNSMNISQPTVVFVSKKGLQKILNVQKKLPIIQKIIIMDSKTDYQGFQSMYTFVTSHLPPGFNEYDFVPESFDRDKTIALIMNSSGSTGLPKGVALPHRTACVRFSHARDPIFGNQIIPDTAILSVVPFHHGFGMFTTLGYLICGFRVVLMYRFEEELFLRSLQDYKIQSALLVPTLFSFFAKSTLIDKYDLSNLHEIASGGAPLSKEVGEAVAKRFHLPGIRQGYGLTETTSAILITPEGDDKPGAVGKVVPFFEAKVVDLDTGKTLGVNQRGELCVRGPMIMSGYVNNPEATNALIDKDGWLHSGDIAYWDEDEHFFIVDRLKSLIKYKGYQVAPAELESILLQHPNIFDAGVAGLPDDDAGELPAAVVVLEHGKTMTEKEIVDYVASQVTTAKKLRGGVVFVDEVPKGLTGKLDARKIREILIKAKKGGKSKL

Structure (SMILES) | composite z-score [1] | composite Z-score [2] | composite z-score [3] | composite z-score [4] | composite z-score [5] | composite z-score [6] | composite z-score [7] | composite z-score [8] | composite z-score [9] | composite z-score [10] | composite z-score [11] | composite z-score [12] | composite z-score [13] | composite z-score [14] | composite z-score [15] | composite z-score [16] | z-score [17] | composite z-score [18] | composite z-score [19] | z-score [20]
NC(=O)N1C(=O)C2C(C1=O)C1C=C(c3ccc(CO)cc3)C2C(c2cccs2)N1Cc1cccc(OC(F)(F)F)c1 (stereo not given) | -0.137 | 0.29 (inactive) | 0.111 | -0.0449 | 0.72 | 0.669 | 0.798 | -0.882 | 0.38 | -0.0204 | 1.16 | 0.0253 | 0.556 | -0.0767 | 0.704 | -0.365 | 1.22 | 0.444 | 0.949 | -2.17 (inactive)
CC(C)C(=C=CC[C@H](O)c1ccc(OCCO)cc1)CCO | 0.467 | -0.435 (inactive) | -0.116 | -0.174 | 0.228 | 1.83 | 0.182 | 1.28 | 0.489 | 0.549 | 1.07 | 1.2 | 0.178 | 0.53 | 1.38 | 1.05 | 0.41 | 1.07 | 0.295 | -0.961 (inactive)
CN1C(=O)C2C=CC(C(O)c3ccco3)N(Nc3ccccc3)C2C1=O (stereo not given) | -0.152 | 0.472 (inactive) | 0.0974 | -0.0267 | 0.803 | -0.039 | 0.574 | 0.68 | 0.685 | 0.477 | 1.72 | 0.103 | -0.0653 | 0.822 | 0.861 | 0.33 | 0.207 | 0.332 | 0.594 | 0.0206 (inactive)
COC(=O)[C@@]1(Cc2ccc(OC)cc2)[C@H]2c3cc(C(=O)N(C)C)n(C)c3C[C@H]2CN1C(=O)c1ccccc1 | 1.03 | 0.0517 (inactive) | 0.839 | 0.284 | 0.76 | 3.16 | 0.0675 | 1.31 | -0.1 | 1.15 | 0.392 | 1.27 | 0.698 | 0.97 | 1.22 | 0.0022 | 1.05 | 0.146 | 1.11 | 1.82 (inactive)
CN1C(=O)C2C=CC(C(O)C3CC=CCC3)N(N(c3ccccc3)c3ccccc3)C2C1=O (stereo not given) | -0.197 | 0.0007 (inactive) | 0.0715 | 0.19 | -0.287 | -0.202 | 0.52 | -1.25 | 0.774 | -0.372 | 0.118 | -1.42 | 0.102 | 0.0963 | 0.988 | -0.179 | 0.43 | 0.449 | 0.259 | 0.529 (inactive)
CCOC(=O)C[C@H]1[C@H](OC(=O)c2ccc(-c3ccccc3)cc2)[C@@H](NC(=O)Cc2ccc(OC)cc2)c2cc(OCCCO)ccc2N1C(=O)c1ccccc1 | 0.167 | 0.0175 (inactive) | 0.15 | -0.135 | -0.0516 | 0.614 | -0.105 | 0.264 | -0.348 | 0.0776 | 0.0013 | -0.483 | 0.0865 | 0.44 | 0.349 | 0.0164 | 0.188 | 0.299 | 0.241 | 0.785 (inactive)
COc1cc(C(O)C2C=CC3C(=O)NC(=O)C3N2Nc2ccccn2)cc(OC)c1OC (stereo not given) | 0.354 | 0.183 (inactive) | -0.108 | 0.0339 | 0.749 | 2.43 | -0.0653 | 0.466 | 0.361 | 0.585 | 1.26 | 0.852 | 0.184 | 0.764 | 0.169 | 0.158 | 0.623 | -0.188 | 0.0705 | -0.0958 (inactive)
[N-]=[N+]=NCc1ccccc1[C@@H]1OC(c2ccc(OCCCO)cc2)=N[C@]1(Cc1ccccc1)C(N)=O | 0.979 | -0.791 (inactive) | 0.526 | 0.0646 | 0.783 | 1.79 | 0.222 | 1.3 | -0.692 | 1.16 | 0.888 | 1.25 | 1.22 | 1.06 | 1.28 | 0.0766 | 0.199 | 0.186 | 1.06 | -0.0322 (inactive)
COc1cc2c(cc1OC)CN(C(=O)[C@H]1[C@@H]3C(=O)O[C@@H](c4ccccc4)[C@@H](c4ccccc4)N3[C@@H](c3ccc(O)cc3)[C@]13C(=O)Nc1ccccc13)CC2 | -0.134 | 2.52 (inactive) | -0.0672 | 0.0481 | 0.402 | 2.34 | 0.399 | 1.07 | 0.139 | 0.777 | 1.65 | 1.19 | 0.81 | 0.253 | 0.354 | 0.39 | -0.517 | 0.331 | 0.115 | -0.204 (inactive)
COC(=O)[C@@]1(Cc2ccc(F)cc2)[C@H]2c3cc(C(=O)N(C)C)n(Cc4cc(F)c(F)c(F)c4)c3C[C@H]2CN1C(=O)c1ccccc1 | 0.935 | 0.0144 (inactive) | 0.672 | 0.214 | 0.613 | 2.37 | 0.351 | 1.13 | -0.0618 | 1.13 | 1.13 | 1.21 | 0.538 | 0.711 | 1.02 | -0.0402 | 0.918 | -0.788 | 0.704 | 2.37 (inactive)
C=C(CC1([C@@H](NP(=O)(c2ccccc2)c2ccccc2)[C@H]2C[C@@H]2CCCC)CC1)c1ccccc1 | 0.844 | 0.121 (inactive) | 0.335 | 0.17 | 0.252 | 2.67 | -0.293 | 1.14 | -0.874 | 0.546 | 0.767 | 1.19 | 0.0976 | 0.746 | 0.132 | 0.0962 | -0.0757 | -0.415 | 0.729 | 2.82 (inactive)
